Here are results for 19 molecules from PubChem BioAssay (Tox21).

The structures appear in SMILES notation. Where “and” joins values, the source holds several entries; their conditions need not be identical. Equal values may be shown once. Inconclusive results are not listed. The source holds several records for some structures; these can differ, active in one and inactive in another. Calls of active or inactive are those of the source. Unless noted, calls follow the shape of the dose curve; as a rule, active = well fitted curve in the direction sought with a large enough effect in the repeat runs; inconclusive = weak or mixed curves; inactive = no such curve, though single readings can be large; an effect the other way counts as inactive or inconclusive.

For experiment [1], the target named is Androgen receptor (Homo sapiens) (UniProt P10275). Briefly: qHTS assay to identify small molecule antagonists of the androgen receptor (AR) signaling pathway using the MDA cell line in the presence of 0.5 nM R1881 (AID 1259243). Also: nearly all actives have a fitted effect of over 50% in size. Also: potency is read from the fitted curve at half-maximal effect. The method, boiled down: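 MDA-kb2 cells (MMTV-luciferase, responsive to AR and GR) at 3,000/well, rested 5 h at 37C, 0% CO2, then given compounds plus 0.5 nM R1881 (final) for 16 hr. Luciferase read with ONE-Glo after 30 min at room temperature.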
Sequence of Androgen receptor (Homo sapiens) (P10275 whole entry, looked up): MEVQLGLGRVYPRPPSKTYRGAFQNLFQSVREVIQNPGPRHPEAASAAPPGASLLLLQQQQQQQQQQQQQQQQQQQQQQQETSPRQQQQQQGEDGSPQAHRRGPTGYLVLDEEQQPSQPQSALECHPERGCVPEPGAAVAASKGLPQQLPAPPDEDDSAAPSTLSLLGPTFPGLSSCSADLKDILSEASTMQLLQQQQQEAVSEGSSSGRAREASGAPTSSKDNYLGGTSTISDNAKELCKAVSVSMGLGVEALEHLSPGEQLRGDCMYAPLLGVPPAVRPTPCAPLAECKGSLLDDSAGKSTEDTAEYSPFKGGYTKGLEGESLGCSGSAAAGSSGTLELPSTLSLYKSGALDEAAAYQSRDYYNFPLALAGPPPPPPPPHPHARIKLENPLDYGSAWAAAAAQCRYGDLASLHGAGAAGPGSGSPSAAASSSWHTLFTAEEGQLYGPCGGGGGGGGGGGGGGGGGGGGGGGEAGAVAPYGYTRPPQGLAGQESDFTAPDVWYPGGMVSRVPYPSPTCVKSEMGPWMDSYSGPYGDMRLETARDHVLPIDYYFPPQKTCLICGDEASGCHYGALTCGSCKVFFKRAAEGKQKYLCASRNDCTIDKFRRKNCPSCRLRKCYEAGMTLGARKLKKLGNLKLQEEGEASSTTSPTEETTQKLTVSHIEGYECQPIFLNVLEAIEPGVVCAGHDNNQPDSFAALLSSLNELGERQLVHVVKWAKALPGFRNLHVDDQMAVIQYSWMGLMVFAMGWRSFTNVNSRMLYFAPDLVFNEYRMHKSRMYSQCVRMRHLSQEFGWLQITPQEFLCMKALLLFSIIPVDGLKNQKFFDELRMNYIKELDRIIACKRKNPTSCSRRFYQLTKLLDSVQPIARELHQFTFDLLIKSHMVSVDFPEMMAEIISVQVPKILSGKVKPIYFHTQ
Background: qHTS replaces the single test concentration by a dilution series.

Experiment [2] can be described thus: qHTS assay to identify small molecule HDAC inhibitors (AID 1259364). Also: nearly all actives have a fitted effect of over 45% in size. Also: potency is read from the fitted curve at half-maximal effect. The essentials: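 Wild-type HCT-116 cells, plated overnight at 37 C, exposed to compounds 2 hr at 37 C; luminogenic HDAC-Glo substrate then added 30 min at room temperature. Luminescence reports relative endogenous class I/II HDAC activity.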
The nature of experiment [3]: qHTS assay to identify small molecule HDAC inhibitors - cell viability counter screen (AID 1259365). Also: nearly all actives have a fitted effect of over 50% in size. Also: potency is read from the fitted curve at half-maximal effect. The method, boiled down:
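Luminescence from CellTiter-Glo, developed 30min at room temperature, reports viability of wild-type HCT-116 cells treated 2hr with compounds at 37 C and 5% CO2 after overnight plating.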

A short description of experiment [4]: qHTS assay to identify small molecule agonists of the sonic hedgehog signaling (Shh) pathway - cell viability counter screen (AID 1259366). Also: nearly all actives have a fitted effect of over 50% in size. Also: potency is read from the fitted curve at half-maximal effect. The essentials: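 Cytotoxicity counter screen run in the same wells as the Shh reporter assay. NIH/3T3 cells carrying a Gli1 response element–driven luciferase were treated with DMSO-dissolved compounds for 24hr, and live-cell protease activity was measured with CellTiter-Fluor.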

Experiment [5] can be described thus: qHTS assay to identify small molecule antagonists of the sonic hedgehog signaling (Shh) pathway - cell viability counter screen (AID 1259367). Also: nearly all actives have a fitted effect of over 55% in size. Also: potency is read from the fitted curve at half-maximal effect. The essentials: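 After a 4 hr settling period, 3T3 Gli1-Luc cells were treated with DMSO-dissolved chemicals and conditioned medium, kept 24 hr at 37C in 5% CO2, and assayed for viability by CellTiter-Fluor fluorescence following 1 hr reagent incubation.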

Experiment [6] is described as follows: qHTS assay to identify small molecule agonists of the sonic hedgehog signaling (Shh) pathway (AID 1259368; calls by dose curve; also: nearly all actives have a fitted effect of over 15% in size; also: potency is read from the fitted curve at half-maximal effect). The method, boiled down:
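NIH/3T3-derived 3T3Gli1-Luc cells with stably integrated Gli1-driven firefly luciferase, 2,000 cells/well, compounds added after 4 hr. Incubated 24 hr at 37C, 5% CO2; luminescence read after 30 min with luciferase reagent at room temperature.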

A short description of experiment [7]: qHTS assay to identify small molecule antagonists of the sonic hedgehog signaling (Shh) pathway (AID 1259369; calls by dose curve; also: nearly all actives have a fitted effect of over 45% in size; also: potency is read from the fitted curve at half-maximal effect). The method, boiled down:
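NIH/3T3-derived Gli1-Luc reporter cells plated 4 h, dosed with compound, then stimulated with conditioned medium for 24 h at 37 C. Firefly luciferase luminescence read after 30 min with detection reagent at room temperature.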

Experiment [8] has as its target Estrogen receptor beta (Homo sapiens) (UniProt Q92731). Briefly: qHTS assay to identify small molecule agonists of the estrogen receptor beta (ER-beta) signaling pathway (AID 1259377; active = well fitted activation curve with a large enough effect in the signal ratio in the repeat runs, not every such curve was filed as active; the % refers to the signal ratio). The method, boiled down: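 HEK293T ER-beta-UAS-bla; 2% charcoal-stripped FBS; cells pre-incubated 6 hr, compound 16 hr, 37C/5% CO2; LiveBLAzer B/G FRET substrate 2 h RT; fluorescence intensity read.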

Experiment [9] can be described thus: qHTS assay to identify small molecule phospholipidosis (PLD) inducers (AID 1259344; active = well fitted curve in the direction sought with a large enough effect; an effect the other way counts as inactive or inconclusive). The method, boiled down: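 HepG2 cells grown on collagen I take up LipidTOX Red while exposed to compound for 24 h; after fixation they are imaged at 20x and pit metrics are extracted.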

Sequence of Estrogen receptor beta (Homo sapiens) (Q92731 whole entry, looked up): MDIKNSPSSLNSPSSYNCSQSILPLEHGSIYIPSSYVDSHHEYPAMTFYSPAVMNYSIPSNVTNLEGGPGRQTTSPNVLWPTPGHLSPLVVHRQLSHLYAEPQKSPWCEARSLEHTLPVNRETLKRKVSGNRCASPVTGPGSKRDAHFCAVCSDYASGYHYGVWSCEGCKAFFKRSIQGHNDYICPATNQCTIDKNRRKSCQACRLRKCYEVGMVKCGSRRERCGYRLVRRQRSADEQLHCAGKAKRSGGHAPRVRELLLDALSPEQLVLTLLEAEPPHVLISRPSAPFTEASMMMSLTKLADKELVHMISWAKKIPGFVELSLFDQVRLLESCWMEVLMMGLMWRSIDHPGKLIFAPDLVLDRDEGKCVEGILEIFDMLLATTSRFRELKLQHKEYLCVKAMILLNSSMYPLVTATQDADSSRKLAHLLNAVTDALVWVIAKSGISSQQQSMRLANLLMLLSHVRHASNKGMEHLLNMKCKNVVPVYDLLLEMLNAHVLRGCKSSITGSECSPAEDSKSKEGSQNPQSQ

As to `Cc1ccc(-n2[nH]c(C)c(N=Nc3cccc(-c4cccc(C(=O)O)c4)c3O)c2=O)cc1C`, the Potency result in experiment [1], in [2], in [3], in experiment [4], in [5] and in [6] was “inactive” throughout. In addition, the Potency entry in experiment [7] and in [8] was “inactive” throughout.
Turning to `O=C(Oc1ccccc1)c1cccc(C(=O)Oc2ccccc2)c1`, the Potency entry in experiment [1], in experiment [3], in experiment [4], in experiment [5] and in [7] was “inactive” each time. The results for the Potency in experiment [2] and in [6] were 0.0885 µM (active) and 2.29 µM (active), respectively.
`CCC1CCCCC1`: the Potency entry in experiment [1], in experiment [2], in experiment [3], in [4], in experiment [5] and in experiment [6] was “inactive” each time. Also, the Potency entry in [7] was “inactive”.
Regarding `CCCC(C)CCC(C)=O` (stereo not given), the Potency entry in experiment [1], in experiment [2], in [3], in experiment [4], in [5] and in experiment [6] was “inactive” in each case. The Potency result in [7] is “inactive”.
With `COc1cccc(OC)c1O`, the Potency result in experiment [1], in [2], in experiment [3], in [5], in experiment [6] and in [7] was “inactive” throughout.
As to `Cc1c(C(=O)O)cccc1[N+](=O)[O-]`, the Potency entry in experiment [1], in [2], in experiment [3] and in experiment [6] was “inactive” in each case. The Potency is 55.4 µM (active) in experiment [5] and 19.6 µM (active) in experiment [7].
Consider `O=C(NO)c1ccccc1`, for which the Potency entry in [1], in [9], in experiment [3] and in experiment [6] was “inactive” throughout. The Potency in [4] was 26 µM (active); in experiment [7], 29.2 µM (active).
As for `CCCCCCCC(OC)OC`, the Potency result in [1], in [2], in [3], in experiment [5], in experiment [6] and in experiment [7] was “inactive” throughout.
On to `CC1(C)COCN1`, for which the Potency result in experiment [1], in experiment [2], in [3], in experiment [4], in experiment [5] and in experiment [6] was “inactive” throughout. Moreover, in experiment [8], the Potency result was “inactive”.
For the molecule `Nc1ccc2cc3ccc(N)cc3nc2c1`, in [1], the Potency entry is “inactive and 10.6 µM (active)”. Also, the Potency entry in experiment [9], in experiment [2], in [6] and in experiment [7] was “inactive” throughout.
For the molecule `O=C[C@H](O)[C@H](O)[C@H](O)CO`, the Potency result in experiment [1], in experiment [2], in experiment [3], in experiment [4], in experiment [5] and in experiment [6] was “inactive” in each case. For the same molecule, the Potency entry in experiment [7] and in experiment [8] was “inactive” in each case.
For the molecule `CN(C)c1ccc(N=NS(=O)(=O)O)cc1`, the Potency in experiment [1] was 22.9 µM (active); in experiment [6], 16.2 µM (active); in [7], 12.2 µM (active). For the same molecule, the Potency result in experiment [9], in experiment [3] and in experiment [4] was “inactive” each time.
Take `CCC(C)c1cc([N+](=O)[O-])cc([N+](=O)[O-])c1OC(=O)OC(C)C` (stereo not given): the results for the Potency in experiment [1], in [5] and in experiment [7] were 38.6 µM (active), 68.6 µM (active) and 21.7 µM (active), respectively. Besides, the Potency result in experiment [2], in [3] and in experiment [6] was “inactive” in each case.
On to `CCOC(=O)C1=C(C)NC(C)=C(C(=O)OCC)C1c1ccccc1/C=C/C(=O)OC(C)(C)C`, for which the Potency in experiment [1] was 23.7 µM (active); in experiment [5], 29.8 µM (active); in [7], 29.8 µM (active). The Potency result in experiment [9], in [2], in experiment [3] and in experiment [6] was “inactive” each time.
Turning to `C=CC(=O)OCCC#N`, the Potency result in experiment [1], in experiment [2], in [3], in experiment [4], in [5] and in [6] was “inactive” in each case. In experiment [7], the Potency entry is “inactive”.
With `CC(=O)O[C@@H]1C[C@@H]2CC[C@@]1(C)C2(C)C`, the Potency result in experiment [1], in experiment [2], in [3], in experiment [4], in experiment [5] and in experiment [6] was “inactive” in each case. The Potency entry in experiment [7] and in experiment [8] was “inactive” each time.
With `CCOC(=O)CC(C)O` (stereo not given), the Potency result in experiment [1], in experiment [2], in experiment [3], in experiment [4], in experiment [5] and in experiment [6] was “inactive” each time. Further, the Potency result in [7] and in experiment [8] was “inactive” throughout.
As to `CCN=C1C=CC(=C(c2ccc(N(CC)CC)cc2)c2ccc(N(CC)CC)cc2)c2ccccc21`, the Potency in experiment [1] was 0.608 µM (active); in experiment [2], 27.1 µM (active); in [3] it was 34.2 µM (active); in experiment [4] it was 21.6 µM (active); in experiment [5], 24.2 µM (active); in [7], 0.0963 µM (active). Further, the Potency result in experiment [6] and in experiment [8] was “inactive” in each case.
In the case of `CC(C)(c1cc(Br)c(OCCO)c(Br)c1)c1cc(Br)c(OCCO)c(Br)c1`, the values for the Potency in experiment [1] and in [7] were 23.8 µM (active) and 1.89 µM (active), respectively. Moreover, the Potency entry in experiment [2], in [3], in experiment [5], in experiment [6] and in [8] was “inactive” each time.
